Among all 190,000 compounds or so, about 360 (0.19%) were called active. Roughly 2% stayed inconclusive and do not appear here. The sample holds actives, similar compounds and a random draw of the others, so the mix is not that of the screen.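 Rule for the calls: active = GTP binding activity at least 20 points away from 100%, either lowered or raised; inconclusive = signal likely due to the compound's own green fluorescence; inactive = the rest.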

Among the data in PubChem BioAssay AID760 (NMMLSC, 2007) are GTP binding activity values, retold here.

The target in the assay is Ras-related protein Rab-2A (Canis lupus familiaris) (UniProt P61105). The experiment in a line: Rab2 wt fluorescent GTP binding changes, either direction – biochemical, dog, bead-based flow cytometry, multiplex, primary screen (AID 760).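 Note: 0% = beads with excess unlabeled GTP and 100% = no-compound control corrected for plate trend.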 The following applies: GST-Rab2 wt beads, Bodipy-GTP binding, at 10 µM.
Turning to `CCN(CC(=O)NCc1cccs1)S(=O)(=O)c1ccc(NC(C)=O)cc1`, the GTP binding activity is 96% (inactive).

As for `O=C(O)/C=C/c1cn(-c2ccccc2)nc1-c1cccs1`, the GTP binding activity is 93% (inactive). To `CSc1ccc(CNCCN2CCOCC2)cc1` belongs 96% (inactive).

For `COc1c(F)c(F)c(C(=O)O)c(Nc2ccccc2C)c1F`, the GTP binding activity was 97% (inactive). As for `CCCOCC(O)CC(CC)C(=O)NNC(=S)Nc1ccccc1` (stereo unspecified), the figure is 100% (inactive); as for `Cc1cc(=O)oc2c1c(C)nn2-c1ccc(Cl)cc1`, 100% (inactive). To `COc1ccc(/C=N/NC(=O)C(C)N(c2ccc(OC)cc2)S(C)(=O)=O)cc1` (stereo unspecified) belongs 96% (inactive); to `CCc1ccccc1NC(=O)CSc1nnc(-c2ccncc2)o1`, 99% (inactive). As for `NC(=O)COC(=O)c1sc2cc(F)ccc2c1Cl`, the figure is 94% (inactive). With `NC(=O)Cn1nc([N+](=O)[O-])nc1Oc1ccc(Br)cc1`, the GTP binding activity was 97% (inactive). As for `CCCn1c(N)c(C(=O)CSc2nc3ccccc3c(=O)n2-c2ccc(OC)cc2)c(=O)[nH]c1=O`, the figure is 92% (inactive); as for `Cc1ccnc(NS(=O)(=O)c2ccc(NC(=O)c3ccc(S(=O)(=O)N(C)C)cc3)cc2)n1`, 98% (inactive); as for `Cc1cc(C2=NNC(=Nc3ccc(S(=O)(=O)N4CCOCC4)cc3)SC2)c(C)n1CC1CCCO1` (stereo unspecified), 101% (inactive). To `CCN(c1ccccc1)S(=O)(=O)c1ccc2[nH]c(=O)[nH]c2c1` belongs 99% (inactive); to `CCCCOc1ccc(N(CC(=O)NC(C)C)C(=O)CCC(=O)Nc2ccccn2)cc1`, 97% (inactive).

Regarding `CCN(CC)N=Nc1cccc(NC(C)=O)c1`, the GTP binding activity was 95% (inactive). To `CC(Sc1nnnn1C1CCCCC1)C(=O)O` (stereo unspecified) belongs 101% (inactive); to `O=C(O)/C=C/c1cn(Cc2ccccc2)nc1-c1cccs1`, 127% [activator] (active); to `N/C(=N\OC(=O)COc1ccc([N+](=O)[O-])cc1)c1ccc(Br)cc1`, 98% (inactive). For `CCC1(CC)NC(=O)N(Cc2nc3ccccc3s2)C1=O`, the GTP binding activity is 98% (inactive). On to `Cc1ccc(C(=O)NN(CCC#N)C2=NS(=O)(=O)c3ccccc32)cc1`, for which the GTP binding activity was 95% (inactive). As for `Cc1nc(N2CCCCC2)sc1C=O`, the figure is 105% (inactive). As for `Cc1cccc(NC(=O)CSc2nc3[nH]ncc3c(=O)[nH]2)c1`, the figure is 94% (inactive). As for `CCOC(=O)c1sc(NC(=O)c2cc(S(=O)(=O)N3CCOCC3)ccc2C)nc1C`, the figure is 98% (inactive).

`CCCSc1nc2[nH]ncc2c(=O)[nH]1`: the GTP binding activity was 99% (inactive). For the compound `Cc1ccc(NC(=S)N(Cc2ccco2)C(C)c2cccs2)cc1` (stereo unspecified), the GTP binding activity is 101% (inactive). Take `COc1ccc(S(=O)(=O)N(C)C)cc1NC(=O)CSc1ncccn1`: the GTP binding activity was 97% (inactive). As for `CC(=O)Nc1ccc(S(=O)(=O)Nc2nccc(/C=C/c3ccccc3F)n2)cc1`, the figure is 99% (inactive); as for `CC(C)NC(=O)NC(=O)CSc1nnc(-c2ccccc2F)n1N`, 97% (inactive). To `COc1ccc(CCNC(=O)CCn2c(=O)c3ccccc3n(CC(=O)NCC3CCCO3)c2=O)cc1OC` (stereo unspecified) belongs 96% (inactive); to `Cc1nnsc1C(=O)Nc1cccc(Cl)c1C`, 95% (inactive); to `COc1ccc(/C=N/NC(=O)c2ccncc2)cc1CN1CCCc2ccccc21`, 95% (inactive). On to `COc1cccc(CNC(=O)Cc2csc(Nc3nc(=S)[nH]c4ccccc34)n2)c1`, for which the GTP binding activity was 93% (inactive). To `O=C(OCC1O[C@@H](OC(=O)c2cc(O)c(O)c(O)c2)[C@@H](OC(=O)c2cc(O)c(O)c(O)c2)[C@@H](OC(=O)c2cc(O)c(O)c(O)c2)[C@@H]1OC(=O)c1cc(O)c(O)c(O)c1)c1cc(O)c(O)c(O)c1` (stereo partly specified) belongs 79% (active); to `Cc1ccc(NC(=O)Nc2cccc(C(F)(F)F)c2)nc1`, 103% (inactive). `COc1ccc(C(=O)CSc2nnnn2C)c(OC)c1`: the GTP binding activity was 98% (inactive).

On to `CCOC(=O)c1sc(NC(=O)CSc2n[nH]c(CC)n2)nc1C`, for which the GTP binding activity was 97% (inactive). Regarding `Cc1cccc(CN2CCN(Cc3cnn(-c4ccccc4F)c3)CC2CCO)n1` (stereo unspecified), the GTP binding activity was 99% (inactive). As for `Cc1ccc(NC(=O)c2ccc(S(=O)(=O)NCC3CCCO3)cc2)cc1C` (stereo unspecified), the figure is 97% (inactive); as for `CN(C)CC(C)(C)CNC(=O)c1cc(Br)cc(Br)c1O`, 95% (inactive).

Take `COc1cccc2c1OCC(CN1CCN(C3CCCCC3)C(CCO)C1)=C2` (stereo unspecified): the GTP binding activity is 100% (inactive). As for `Fc1ccccc1Cc1ccc(Cl)nn1`, the figure is 96% (inactive); as for `O=C(Nc1ccc(F)c([N+](=O)[O-])c1)C1CC(=O)N(Cc2ccccc2)C1` (stereo unspecified), 92% (inactive); as for `CCOC(=O)CN/C=C(\C#N)c1ccc(F)cc1`, 102% (inactive). To `COc1cc(CN(C)Cc2nc3cc(C(F)(F)F)ccc3c(=O)[nH]2)ccc1OC(F)F` belongs 94% (inactive); to `COC(=O)C1=C(C)NC(=O)/C1=C/c1ccc(CNS(=O)(=O)c2ccc(C)cc2)o1`, 100% (inactive); to `C=CCC(C(=O)c1ccccc1)[N+](C)(C)CC=C` (stereo unspecified), 96% (inactive). To `O=C(CC1SC(=Nc2ccccc2F)N(CCN2CCOCC2)C1=O)Nc1ccc(F)cc1F` (stereo unspecified) belongs 97% (inactive); to `O=C1c2cccc3c([N+](=O)[O-])ccc(c23)C(=O)N1CC1CCCO1` (stereo unspecified), 95% (inactive). `O=C(Cn1nnc2ccccc2c1=O)NCc1ccc(Cl)cc1`: the GTP binding activity was 100% (inactive).

Consider `CCCOC1CCCN(Cc2cn(C)nc2-c2ccccc2F)C1` (stereo unspecified), for which the GTP binding activity was 96% (inactive).

As for `O=C(CCN1C(=O)c2ccccc2C1=O)NCCCn1ccnc1`, the GTP binding activity was 101% (inactive). As for `CSc1nsc(SC)c1NC(=O)OC1CCCCC1`, the GTP binding activity was 31% (active). As for `CCOC(=O)c1oc2c(CN3CCN(CCO)CC3)c(O)c(CC)cc2c(=O)c1-c1nc2ccccc2s1`, the figure is 99% (inactive); as for `COC(=O)c1cc(NC(=O)c2cccnc2)ccc1N1CCOCC1`, 96% (inactive); as for `CS/C(=C\[N+](=O)[O-])Nc1ccc(C)cc1`, 100% (inactive). For `CCOc1ccc(C(C)=O)cc1CSc1nnc(-c2ccncc2)n1CCOC`, the GTP binding activity was 99% (inactive). For the compound `COc1ccc(OC)c(-n2c(=S)[nH]c3cc(C(=O)N4CCCCC4)ccc3c2=O)c1`, the GTP binding activity was 100% (inactive). Take `O=C(CSc1ccc([N+](=O)[O-])cn1)Nc1ccc(N2CCOCC2)c(Cl)c1`: the GTP binding activity is 96% (inactive). To `Cn1c(N)cc(-c2ccc(F)cc2)c(C#N)c1=O` belongs 97% (inactive); to `CC(NC(=O)C(=O)N/N=C/c1ccc(Cl)cc1)c1ccccc1` (stereo unspecified), 98% (inactive).
